PubChem BioAssay (NCI)
Compounds without any hit were thinned out: in the full panel of roughly 83,000, 20% have a hit.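 Activity criterion: percent growth below 10, measured after cells in 96-well plates were exposed to a single compound concentration for 48 hours.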 A number with no mark means an inactive call. Activity calls are given as the source filed them.

Legend:
Test in all cases: NCI-60 one-dose screen, 48 h (100 = growth as untreated, 0 = no growth, -100 = all killed)
Conditions in all cases: 10 µM unless noted
[1] = system: SR leukemia
[2] = system: RPMI-8226 leukemia
[3] = system: OVCAR-8 ovarian
[4] = system: OVCAR-5 ovarian
[5] = system: OVCAR-4 ovarian
[6] = system: SK-OV-3 ovarian
[7] = system: IGROV1 ovarian
[8] = system: OVCAR-3 ovarian
[9] = system: HS 578T breast
[10] = system: NCI/ADR-RES ovarian

Compound	growth [1]	growth [2]	growth [3]	growth [4]	growth [5]	growth [6]	growth [7]	growth [8]	growth [9]	growth [10]
Cc1cccc(NCS(=O)(=O)O)c1	107%	102%	88.6%	107%	109%	97.4%	102%	116%	104%	105%
CC(=O)Cc1cccnc1	104%	93%	97%	109%	108%	114%	100%	116%	95.2%	104%
CCc1cccc(C)c1NC(=O)c1sc2nc3c(cc2c1N)CCCCC3	14.4%	12.2%	28.9%	45%	63.9%	36.9%	46.5%	3.96% (active)	36%	14.2%
COc1ccc(Cn2cc(COc3ccc4c5ccnc(C)c5n(CCCc5ccccc5)c4c3)nn2)cc1	-29% (active)	-3.72% (active)	61.9%	111%	70.2%	95.3%	75.3%	76%	77.8%	67%
CC(C(=O)O)N1C(N)=NNC1c1ccccc1O (stereo not given)	72.2%	73.1%	90.2%	108%	76.3%	105%	70.9%	83%	91.1%	83.8%
O=C(Nc1ccc(F)cc1)Nc1ccc(Br)c(C(F)(F)F)c1	13.8%	-29.7% (active)	11.4%	30.2%	22.5%	-8.74% (active)	25.7%	11.9%	35.4%	1.19% (active)
Cc1ccc(-c2cn3cc([N+](=O)[O-])ccc3n2)cc1	75.5%	72.6%	76.7%	109%	78.1%	102%	71%	101%	97.1%	83.4%
COCCNC(C(=O)c1ccccc1)c1ccccc1 (stereo not given)	109%	98.4%	97.7%	95.1%	105%	101%	102%	104%	100%	107%
O=C1c2ccccc2OC=C(c2ccccc2)N1CCCCNc1ccc(F)cc1	81%	69.8%	80.6%	95.7%	89.9%	67.9%	81.9%	110%	94.7%	85.8%
O=C1COc2ccccc2C(=O)N1CCCCNc1ccccc1	84.8%	28.3%	93.9%	107%	112%	84.8%	99.9%	105%	108%	94.6%
COc1ccc(/C(=C/c2cc(OC)c(OC)c(OC)c2)[N+](=O)[O-])cc1	-11.2% (active)	-18.6% (active)	13.4%	98.6%	37.3%	91%	-4.79% (active)	-54.3% (active)	97.9%	33.8%
COc1ccc(/C=C/C(=O)/C=C(/C=C/c2ccc(OC)c(OC)c2OC)OB(F)F)c(OC)c1OC	0.627% (active)	2.74% (active)	10%	62.9%	47.4%	76.8%	26.3%	5.1% (active)	23.6%	32.5%
C=C1C(=O)O[C@H]2[C@H]1CC/C(COC(=O)c1ccccc1)=C\CC[C@@]1(C)O[C@@H]21	-14.1% (active)	-36.4% (active)	-34.3% (active)	2.5% (active)	5.21% (active)	95.4%	-24.9% (active)	-44.5% (active)	44%	36.2%
c1nc(SC2=NCCN2)c2[nH]cnc2n1	22%	29.2%	41%	48.5%	61.7%	8.1% (active)	64%	30.8%	79.4%	22.5%
O=C1COc2ccccc2C(=O)N1CCCCN1CCCCC1	90.1%	70.9%	94.2%	95.9%	95%	80.4%	92%	110%	102%	98.8%
COc1ccc(-c2nnc(SCC(=O)Nc3ccc(C(=O)/C=C/c4ccc(OC)c(OC)c4)cc3)o2)cc1	60.1%	60.1%	88.1%	124%	86.9%	84.6%	85.9%	100%	93.4%	90.1%
Cl[C@@H]1CCO[C@H](c2cc3ccccc3c3ccccc23)C1	93.8%	83.3%	98.9%	91.5%	94.8%	97.2%	97.9%	108%	103%	103%
COc1ccc(NC(=O)Nc2ccc(-c3ccc(OC)c(OC)c3)nc2C)cc1	57.3%	83.8%	47.4%	98%	29.5%	74.8%	77.1%	102%	40%	85%
O=c1c2ccccc2sc2c(NCCCNCCO)nc3ccccc3c12	-25.9% (active)	-14.8% (active)	17.7%	76.3%	60.4%	69.4%	27%	35.2%	34%	31.5%
CC(C)(CCN=C(N)Nc1ccccn1)c1ccc(C(F)(F)F)cc1	-41.3% (active)	-46.9% (active)	15.7%	37.4%	22.3%	42.5%	11.9%	32.1%	62.1%	31.4%
C/C(=N/NC(=O)Cn1c2ccccc2c2ccncc21)c1cccs1	83.3%	87.4%	92.8%	112%	99.8%	102%	90.6%	103%	91.1%	101%
O=C(Nc1ccccc1Cl)c1c[nH]c(=O)c(-c2ccc(N3CCCOC4(CC4)C3)cc2)c1	39.6%	21.2%	58.3%	87%	44.3%	74.6%	85.7%	64.5%	87.3%	60.6%
COc1cc(/C=C\c2cc(/C=C\c3ccc(O)c(OC)c3)n(C(=O)CNc3ccccc3OC)n2)ccc1O	2.38% (active)	80.1%	84.6%	102%	84.2%	83.8%	90.5%	59.7%	49.8%	54.4%
C[C@]12O[C@H]1[C@H](O)c1c(cc(O)c3c1C(=O)c1cccc(O)c1-3)C2=O	93.6%	93.6%	98.1%	106%	92.4%	97.9%	102%	106%	93.9%	107%
Cc1c(Cl)ccc2c(C(=O)Cl)cc(-c3ccccc3)nc12	91.8%	92.2%	99.7%	97.1%	88.5%	99.4%	107%	104%	98.9%	101%
Clc1ccc(OCc2nc(-c3ccccc3)n[nH]2)c(Cl)c1	97.1%	94%	96.5%	99.7%	98.1%	80.9%	97.6%	108%	88.6%	101%
CN(C)c1ccc2cc(-c3nc4ccccc4s3)c(N)nc2c1	20.9%	10.6%	67.8%	121%	78.3%	50.9%	63.6%	11.9%	91.9%	34.3%
